uPA generation: blocks generation of uPA at the cell surface; cell surface uPA generation assay, qHTS; Potency, µM (titrated, usually from 38.3 µM), for the others: at the top dose activity change, negative = inhibition, most hits filed as inhibitors; 330,000 tested, 0.31% active; active means well fitted inhibition curve with a large enough effect; inconclusive means small, poorly fitted or top-dose-only effect; inactive means no such curve, though single readings can be large or run the other way; tested in mouse RAW 264.7 cells; further: potency means the concentration at half of the fitted maximal effect; on the % scale 0 is the no-effect control and ±100 the full control effect; nearly all actives have a fitted effect of over 55% in size
TRPV1 PAM: potentiators of human vanilloid receptor 1 (TRPV1); Q8NER1; TRPV1-expressing cells, Fluo-8 calcium influx, capsaicin EC20 potentiation; potentiation, % at 8.33 µM; 320,000 tested, 0.02% active; AID 540277; in the data active means potentiation above about 80%; inconclusive means between about 30% and that limit; further: 0% is about no effect
Target sequence (Q8NER1 whole entry, looked up): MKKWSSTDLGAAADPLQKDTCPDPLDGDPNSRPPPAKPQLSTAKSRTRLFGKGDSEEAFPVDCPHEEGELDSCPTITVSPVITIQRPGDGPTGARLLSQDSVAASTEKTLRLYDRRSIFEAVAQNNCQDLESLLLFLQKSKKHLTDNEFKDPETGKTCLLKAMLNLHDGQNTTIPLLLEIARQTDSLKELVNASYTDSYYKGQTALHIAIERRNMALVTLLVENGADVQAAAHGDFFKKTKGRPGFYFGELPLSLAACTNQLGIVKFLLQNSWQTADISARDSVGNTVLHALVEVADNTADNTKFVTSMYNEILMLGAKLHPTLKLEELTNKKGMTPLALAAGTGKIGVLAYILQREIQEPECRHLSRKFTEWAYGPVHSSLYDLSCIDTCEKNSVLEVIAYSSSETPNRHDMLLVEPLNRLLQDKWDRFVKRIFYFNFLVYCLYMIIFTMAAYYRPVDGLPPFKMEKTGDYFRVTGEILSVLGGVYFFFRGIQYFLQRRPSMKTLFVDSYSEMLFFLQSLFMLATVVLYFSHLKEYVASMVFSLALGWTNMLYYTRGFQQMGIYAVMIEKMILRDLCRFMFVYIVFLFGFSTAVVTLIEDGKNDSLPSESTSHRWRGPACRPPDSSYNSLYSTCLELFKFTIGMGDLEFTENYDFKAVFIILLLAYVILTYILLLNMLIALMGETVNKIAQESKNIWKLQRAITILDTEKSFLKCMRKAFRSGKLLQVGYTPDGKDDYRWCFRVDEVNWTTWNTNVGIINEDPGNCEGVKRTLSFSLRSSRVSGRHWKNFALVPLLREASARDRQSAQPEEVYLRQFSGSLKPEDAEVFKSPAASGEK
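Fluo-8 calcium influx in TRPV1-expressing cells, kinetic read (ex 480/em 520 nm). Compound added and read 3 min for agonist activity, followed by capsaicin at EC20 final and 2 min further read for enhancement.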
RORg inh: ROR gamma (mouse) transcription inhibition; P51450; Drosophila S2 Gal4-RORgamma UAS-luciferase reporter, 20 h; Potency, µM (highest dose often 53.6 µM), inactives show top-dose activity change, negative = inhibition, actives largely listed as inhibitors; 310,000 tested, 5.4% active; AID 2551; further: potency means the concentration at half of the fitted maximal effect; on the % scale 0 is the no-effect control and ±100 the full control effect; nearly all actives have a fitted effect of over 60% in size
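ROR gamma transcriptional activity was tracked as Gal4-UAS luciferase output in stably transfected Drosophila Schneider cells, with compound added 1 hr before 700 uM copper sulfate induction and a 20 hr ambient-temperature incubation.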
TRPV1 ag: activates the human vanilloid receptor TRPV1. 320,000 tested, 0.19% active. Q8NER1. activation, % at 8.33 µM. TRPV1-expressing cells, Fluo-8 calcium influx, agonist mode; in the data active means activation above about 80%; inconclusive means between about 30% and that limit; further: 0% is about no effect
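Fluo-8 calcium influx in TRPV1-expressing cells, kinetic read (ex 480/em 520 nm). Compound added and read 3 min for agonist activity, followed by capsaicin at EC20 final and 2 min further read for enhancement.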
VP16 counter: counter-screen for ROR gamma inhibitors: Gal4-VP16 reporter. Drosophila S2 Gal4-VP16 UAS-luciferase, luminescence, 20 h. Potency, µM (doses to about 53.6 µM), inactives show top-dose activity, negative = inhibition, actives largely listed as inhibitors. 310,000 tested, 3.5% active;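 further: Gal4-VP16 expression switched on by copper sulfate through the metallothionein promoter; potency means the concentration at half of the fitted maximal effect; on the % scale 0 is the no-effect control and ±100 the full control effect; nearly all actives have a fitted effect of over 50% in size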
The depositor's hits bear a star; ? = inconclusive; nt = no result given; [ ] = another dose, or the depositor's remark. Sampled rows, rich in hits. Any-hit rate of the full collection: about 5.8%. Unless noted, the call rests on the fitted dose curve; in most records, active means well fitted curve in the direction sought with a large enough effect; inconclusive means small, poorly fitted or top-dose-only effect, or another doubt; inactive means no such curve, though single readings can be large; an effect the other way counts as inactive or inconclusive.

SMILES	uPA generation	TRPV1 PAM	RORg inh	TRPV1 ag	VP16 counter
Cc1cc(C(=O)NN=C2CCCCCC2)c(C)o1	-58.5%	10.7	-28.9%	12.4	15.4%
CCCCCC(=O)N/N=C(\C)c1ccc(NC(=O)c2ccco2)cc1	-6.5%	-9.1	-14.9%	3.2	-11.4%
Cc1ccc(Cn2c(C(C)Nc3nc(-c4ccc(F)cc4)cs3)nc3cc(Cl)c(Cl)cc32)cc1 (configuration not stated)	-1.5%	nt	nt	nt	nt
COc1ccc(C2(C)NC(=O)N(CC(=O)Nc3ccc4[nH]c(=O)[nH]c4c3)C2=O)cc1 (configuration not stated)	-4.1%	-22.2	nt	-2.2	nt
Cc1c(Cl)cccc1NC(=S)N1CCN(Cc2ccccc2)CC1	-1.9%	-22.1	10µM*	?	?
COc1ccc(C2c3[nH]c4ccccc4c3CCN2C(=O)Cc2nonc2C)c(F)c1 (configuration not stated)	-12.4%	-0.8	-3.7%	-0.8	-7.9%
NNC(=S)NCc1ccccc1	0.0%	8.3	2.82µM*	-3.8	10µM*
O=C(NC(=S)Nc1ccc(N2CCOCC2)cc1)c1cccs1	-13.1%	-9.6	2.82µM*	7.0	?
CCc1ccccc1NC(=S)N1CCN(c2cccc(OC)c2)CC1	5.6%	-6.8	10µM*	2.0	?
O=C(NC(=S)NCc1nc2ccccc2[nH]1)c1ccccc1F	nt	-4.5	-31.7%	6.1	1.5%
COc1ccccc1C(=O)N/C(N)=N/c1nc2ccccc2o1	5.1%	2.0	8.91µM*	11.8	?
O=C1C=CC2=C3c4cc(O)c(O)cc4C[C@@]3(O)COC2=C1	nt	nt	-44.8%	nt	-4.9%
NC(=S)N=Nc1c(O)[nH]c2c(Br)cc(Br)cc12	0.6%	-2.9	3.55µM*	-2.4	11.2µM*
N/C(=N\OC(=O)c1ccc([N+](=O)[O-])cc1Cl)c1ccccn1	-16.9%	13.3	10µM*	2.3	11.2µM*
CC1(C)S/C(=N/N=C/c2cccs2)NC1=O	-0.2%	11.4	0.794µM*	-5.0	5.01µM*
COC(=O)COc1ccc(S(=O)(=O)NCc2ccncc2)cc1	-10.0%	0.6	?	1.5	2.82µM*
CC(=O)c1cccc(NC(=O)N2CCCCCC2)c1	1.2%	-7.3	23.1%	24.7	-4.0%
COc1ccc([N+](=O)[O-])cc1NC1CCN(C(=O)c2cccs2)CC1	4.5%	?	-0.3%	-13.6	8.1%
C=CCNC(=S)N/N=C/c1ccc(C)cc1C	0.0%	-1.4	0.447µM*	4.8	?
COc1cc2nc(SCc3ccc(C(F)(F)F)cc3)n(Cc3cccs3)c(=N)c2cc1OC	2.8%	8.4	13.0%	4.7	?
CCN1CCN(C(=O)CN(c2ccc(F)c(Cl)c2)S(C)(=O)=O)CC1	1.4%	-3.1	-4.1%	2.1	5.6%
COc1ccc(NCC(=O)N/N=C/c2ccc3c(c2)OCCO3)cc1	3.5%	16.9	0.126µM*	-1.5	-6.4%
O=C(N/N=C/c1ccccn1)c1ccc(Cl)cc1	-12.0%	-33.2	1.41µM*	15.0	2.51µM*
Nc1c2c(=O)oc(-c3ccccc3)cc2nn1-c1ccccc1	-4.1%	-8.5	4.8%	1.2	13.3%
COc1ccc(/C=C/C(=O)Nc2cc(F)ccc2C)cc1S(=O)(=O)N1CCOCC1	-4.4%	13.8	-5.6%	-0.8	-15.2%
SMILES	uPA generation	TRPV1 PAM	RORg inh	TRPV1 ag	VP16 counter
CCC(C)n1c(SCC(=O)NC(=O)c2cccn2C)nc2ccccc2c1=O (configuration not stated)	-0.5%	-11.4	14.1µM*	29.9	?
O=C(COC(=O)c1ccc(Br)o1)Nc1cccc(S(=O)(=O)N2CCOCC2)c1	-0.7%	nt	nt	nt	nt
Cc1ccc(OCc2nnc(SCC(=O)CC(=O)Nc3ccccc3)o2)cc1	-2.4%	-15.1	12.6µM*	-2.7	?
Cc1ccc(S(=O)(=O)N2C(=O)CCC2C(=O)O/N=C(\N)c2ccc([N+](=O)[O-])cc2)cc1 (configuration not stated)	7.2%	7.9	-21.9%	0.7	?
OCCNCCCOc1cccc(Cl)c1Cl	nt	nt	-11.5%	nt	0.4%
COc1ccc(CNC(=S)NCc2ccc(F)cc2)cc1OC	0.1%	-13.0	-41.6%	?	?
O=C(/C=C/c1ccc(Br)cc1)c1ccc(NC2=NCCCS2)cc1	?	10.5	?	3.1	?
CC(=O)O[C@H]1CC[C@]2(C)[C@H]3CC=C4[C@@H]5[C@@H](C)[C@H](C)CC[C@]5(C(=O)O)CC[C@@]4(C)[C@]3(C)CC[C@H]2C1(C)C	nt	-1.8	?	0.3	7.7%
S=C(NCc1ccccc1)NC1CCSc2ccccc21 (configuration not stated)	-0.5%	-4.8	-23.0%	-0.3	-4.0%
COC(=O)c1ccccc1OCCCOc1ccc(C=O)cc1OC	1.5%	4.9	8.91µM*	2.7	10µM*
COc1ccc(NC(=S)N2CCc3ccccc32)cc1OC	-2.6%	0.3	8.91µM*	-1.3	?
N#Cc1ccc2nc3c(nc2c1)CCCC3	-4.5%	-10.3	21.2%	-1.4	-12.5%
COc1cccc(OC)c1C(=O)NC(=S)NCc1ccccc1	6.1%	1.9	10µM*	2.8	?
Cc1ccc(/C=N/Nc2cc(C)nc(N3CCOCC3)n2)cc1	-1.2%	-27.9	23.7%	?	-6.4%
CCCCC/C=C\C/C=C\CCCCCCCC(=O)NCCc1ccc(O)c(O)c1	nt	nt	4.5%	nt	2.9%
CCCCOc1ccc(Cc2n[nH]c(=S)n2N)cc1	-9.5%	7.8	-1.6%[10 µM]	-15.5	-8.8%
COc1ccc(-c2csc3nc(-c4ccc(C)cc4)oc(=O)c23)cc1OC	0.2%	19.2	-6.5%	-2.6	?
CC(=O)NC(=S)NNC(=O)COc1ccc([N+](=O)[O-])cc1	5.2%	4.8	-11.0%	-0.5	-2.0%
COC(=O)c1ccc(/C=C2/SC(=S)N(CCCC(=O)Nc3ccccn3)C2=O)cc1	-5.6%	2.0	1.12µM*	0.2	1.78µM*
O=C(NC(=S)N(CC1CCC1)CC1CCCO1)c1cccc([N+](=O)[O-])c1 (configuration not stated)	-39.0%	16.6	56.2µM*	3.4	0.282µM*
O=C(N/N=C/c1sc(=O)n(-c2ccccc2)c1Cl)c1ccncc1	-6.5%	-5.8	7.08µM*	7.1	11.2µM*
COc1ccc(Cn2c(SCc3ccc(C)cc3)nc3cc(OC)c(OC)cc3c2=N)cc1Cl	3.7%	4.3	3.98µM*	-3.4	1.41µM*
Cc1ccc(-c2ccc(/C=C(\C#N)C(N)=S)n2C)cc1	5.1%	12.0	2.24µM*	2.8	?
COc1ccc(C(=O)N2CCN(c3ccc(NC(=O)c4cccs4)cc3)CC2)cc1	7.3%	6.9	35.0%	-1.8	-8.1%
O=C(Cc1csc(Nc2nc(=S)[nH]c3ccccc23)n1)NCc1ccccc1Cl	nt	nt	6.3%	nt	-4.5%
COc1ccc(-c2cc3nc[nH]c(=O)c3s2)cc1	-7.7%	1.5	-31.8%	4.5	-15.0%

Source: PubChem BioAssay (National Center for Advancing Translational Sciences (NCATS))
